Screens (PubChem)
TIM10 inh – growth inhibitors of isogenic TIM10 control yeast, primary screen, counter-screen for tim10-1 yeast inhibitor project, luminescence, uHTS; S. cerevisiae TIM10 strain growth, BacTiter-Glo luminescence, 24 h; inhibition, % at 10 µM; 330,000 compounds, 1.4% hits; AID 463195, 2010;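 active = inhibition of 40% or more at the single tested concentration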;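 note: wild-type TIM10 isogenic control strain grown at permissive 25 °C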
Mdm2-MdmX inh – inhibitors of human Mdm2-MdmX association, primary screen, cell-based, luminescence, split luciferase, SaOS-2, uHTS; 330,000 compounds, 3% hits; inhibition, % at 8 µM; SaOS-2 split-luciferase Mdm2/MdmX complementation;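 active = inhibition of at least 50% at 8 µM in the primary screen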
Target sequence (O15151 whole entry, looked up): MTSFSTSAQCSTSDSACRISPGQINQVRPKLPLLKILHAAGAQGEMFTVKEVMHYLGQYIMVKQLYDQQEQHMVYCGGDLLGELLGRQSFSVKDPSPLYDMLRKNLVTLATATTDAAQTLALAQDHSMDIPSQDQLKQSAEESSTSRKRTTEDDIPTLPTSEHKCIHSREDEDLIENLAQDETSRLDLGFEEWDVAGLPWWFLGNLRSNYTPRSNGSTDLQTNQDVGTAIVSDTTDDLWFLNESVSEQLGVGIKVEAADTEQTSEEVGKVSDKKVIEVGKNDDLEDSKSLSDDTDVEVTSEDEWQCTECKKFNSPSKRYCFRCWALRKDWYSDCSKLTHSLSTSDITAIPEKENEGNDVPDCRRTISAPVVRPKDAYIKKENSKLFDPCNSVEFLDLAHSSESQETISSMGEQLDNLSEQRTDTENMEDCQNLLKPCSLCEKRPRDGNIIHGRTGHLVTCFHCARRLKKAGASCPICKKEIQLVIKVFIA
Target sequence (Q00987 whole entry, looked up): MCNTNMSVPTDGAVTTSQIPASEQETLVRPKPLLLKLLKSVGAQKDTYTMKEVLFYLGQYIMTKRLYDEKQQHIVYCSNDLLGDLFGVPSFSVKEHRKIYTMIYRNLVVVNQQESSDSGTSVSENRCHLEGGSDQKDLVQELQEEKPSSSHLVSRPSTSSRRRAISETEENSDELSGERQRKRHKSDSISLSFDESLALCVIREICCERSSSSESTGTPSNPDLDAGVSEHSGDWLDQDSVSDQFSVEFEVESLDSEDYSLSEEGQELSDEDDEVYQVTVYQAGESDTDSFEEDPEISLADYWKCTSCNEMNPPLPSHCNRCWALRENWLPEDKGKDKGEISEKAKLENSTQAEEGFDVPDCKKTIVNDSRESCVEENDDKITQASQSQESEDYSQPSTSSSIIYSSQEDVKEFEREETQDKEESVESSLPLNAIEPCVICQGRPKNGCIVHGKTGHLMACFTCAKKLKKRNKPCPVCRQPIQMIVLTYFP
tim10-1 inh – growth inhibitors of tim10-1 mutant yeast, primary screen, luminescence, uHTS. AID 463190, 2010. S. cerevisiae tim10-1 ts strain growth, BacTiter-Glo, 24 h. 330,000 compounds, 2.2% hits. inhibition, % at 20 µM;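 active = inhibition of at least 40%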;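 note: mutant grown at 25 °C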
tim23-1 inh – growth inhibitors of tim23-1 mutant yeast, primary screen, luminescence, uHTS; S. cerevisiae tim23-1 growth, BacTiter-Glo luminescence, 24 h; inhibition, % at 20 µM; 330,000 compounds, 1.3% hits; AID 463212, 2010;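 active = growth inhibition of the mutant yeast at or above 50%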;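 note: temperature-sensitive mutant grown at 25 °C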
MPTP inh – mitochondrial permeability transition pore inhibitors, primary screen, biochemical, isolated mouse mitochondria, absorbance | 360,000 compounds, 1.4% hits | Ca2+ swelling absorbance, 30 min | inhibition, % at 10 µM;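 active = inhibition of 50% or more, scaled per plate between neutral and stimulator controls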
tim10 confirm – growth inhibitors of wild-type TIM10 yeast, confirmation, counter-screen for tim10-1 synthetic lethality project, single concentration, luminescence, S. cerevisiae; shares compounds with TIM10 inh; S. cerevisiae tim10 strain growth, BacTiter-Glo luminescence, 24 h; inhibition, % at 10 µM; 4,600 compounds, 63% hits;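 active = inhibition of yeast growth at or above a set limit in either of two replicates at 10 µM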; note: this counterscreen used the strain with wild-type TIM10
A number is an active result; n = inactive; x = no result given. An excerpt weighted towards active compounds, which were near 6.3% of everything screened.

SMILES	TIM10 inh	Mdm2-MdmX inh	tim10-1 inh	tim23-1 inh	MPTP inh	tim10 confirm
COc1cccc(C(=O)Nn2c(-c3cccs3)nc3ccccc3c2=O)c1OC	41	n	n	n	n	35
COc1ccc(/C=C2\Oc3cc(OC(=O)N4CCOCC4)ccc3C2=O)cc1	n	n	n	n	n	x
CCN1C(=O)N[C@@H](c2cccc(F)c2)C(C(=O)OC)=C1C	n	n	n	n	n	x
C=CC[N+](C)(C)CCN1C(=O)C2C(c3ccccc3)C=CC(c3ccccc3)C2C1=O (stereo unspecified)	n	n	n	n	n	x
COc1ccc(CCN2CC(C(=O)NCc3ccon3)CCC2=O)cc1 (stereo unspecified)	x	x	x	x	n	x
O=C(C1CC1)N1CCc2cc(Br)cc(S(=O)(=O)N3CCCCCC3)c21	47	n	n	n	n	n
C=CCSc1nnc2c(n1)[nH]c1c(C)cccc12	47	n	n	n	n	37
O=S(=O)(NCc1ccc2c(c1)OCO2)c1ccc2c(c1)oc1ccccc12	46	n	n	n	n	28
Cc1ccc(C(c2nnnn2C2CCCC2)N2CCN(c3nc4ccccc4s3)CC2)cc1 (stereo unspecified)	56	n	n	n	n	n
COc1ccc(C(C(=O)NCc2ccccc2)n2c(=O)c(-c3cc4ccccc4[nH]3)nc3ccccc32)cc1 (stereo unspecified)	x	x	x	x	n	x
COc1ccc(CN2C(=O)CN(S(C)(=O)=O)CC2(C)C(=O)Nc2c(C)cccc2C)cc1OC (stereo unspecified)	x	x	x	x	n	x
CC1(C(=O)NS(=O)(=O)c2ccccc2Cl)CCN1C(=O)Cc1ccc(Cl)cc1Cl (stereo unspecified)	x	x	x	x	n	x
Cc1cc(-c2nnc(SCC(=O)Nc3ccccc3)n2C)no1	54	n	n	n	n	n
CCOC(=O)c1cc2cc3ccccc3cc2[nH]1	43	n	n	n	n	n
CCOC(=O)Nc1cccc(OCC(=O)Nc2ccc3c(c2)CCC3)c1	49.2	n	n	n	n	n
COc1ccc(N/C(N)=N/c2nc(C)cc(=O)[nH]2)cc1	n	n	n	n	n	x
Cc1ccc2cc3cc(C(=O)NCCCN4CCCC4)oc3nc2c1	45	n	n	n	n	n
c1ccc(-c2nc(N3CCCCCC3)nc(-n3ccnc3)n2)cc1	48	n	n	n	n	n
Cc1ccc(-c2nnc(N(C)C(=O)c3cccnc3)s2)cc1	42	n	n	n	n	n
COc1ccc(NC(=O)c2sc(=O)n(Cc3cccc(C(F)(F)F)c3)c2C)cc1OC	x	x	x	x	n	x
Cc1nn(C)c(C)c1/C=N/NC(=O)C(C)(C)Oc1ccc(Cl)cc1	n	n	n	n	n	x
CCCNC(=O)C1(C)CCN(C(=O)c2c(F)ccc(C)c2F)C1 (stereo unspecified)	x	x	x	x	n	x
O=C(NN1C(=O)c2ccccc2NC1c1ccc([N+](=O)[O-])o1)c1ccc(Br)cc1 (stereo unspecified)	55	n	n	n	n	61
C[C@]12C(=O)N(c3ccc(F)cc3)C(=O)N1[C@H]1c3ccccc3OC[C@@H]1[C@H]2c1ccccc1	44	n	n	n	n	43
CN(c1ccccc1)c1nc(N)c([N+](=O)[O-])c(N2CCCCCC2)n1	45	n	n	n	n	n
SMILES	TIM10 inh	Mdm2-MdmX inh	tim10-1 inh	tim23-1 inh	MPTP inh	tim10 confirm
CN(CC(=O)Nc1ccccc1Cl)C(=O)COC(=O)c1ccc([N+](=O)[O-])s1	47	n	n	n	n	52
Cc1c(Cl)cccc1NC(=S)NCCCN(C)C	45.7	n	n	n	n	n
CC(=O)c1cccc(N=Nc2c(C)[nH]c3ccccc23)c1	41.2	n	n	n	n	n
CCS(=O)(=O)c1nc(S(=O)(=O)c2ccc(C)cc2)c(NCCN2CCOCC2)s1	97.2	n	n	n	n	n
CCc1ccc2oc(-c3cccc(N)c3)nc2c1	n	n	n	n	n	x
COc1ccc(-n2cc(-c3ccccc3)[n+]3c2CCCCC3)cc1	n	n	n	n	n	x
O=C(NC(c1ccc(Cl)cc1)c1ccsc1)C1CCN(Cc2cccc(Cl)c2)CC1 (stereo unspecified)	x	x	x	x	n	x
